# Experimental data published in the supplement of paper PMC7156485.
# ± gives the standard deviation of the averaged measurements.
# Tests used:
# Conditions in all cases: concentration: 10 µM; 24 h
# HCC1569 [1] = assay: cell number relative to DMSO (% of DMSO); higher = more cells (less growth inhibition / toxicity)
# Procedure, shortened: (§1)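 HCC1569 and TDF cells (800 per well, 384-well plates, RPMI with 10% FBS) were treated with compounds at 10 µM for 24 h at 37 °C, in triplicate. Cells were fixed in 3.7% formaldehyde and stained with a rabbit anti-H1.0 antibody, an AlexaFluor 647 secondary and DAPI; six fields per well were imaged at ×10. H1.0 nuclear intensity or cell number is expressed as percent of the plate DMSO control, taking the median of replicates. HCC1569 values were smoothed for positional effects.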
# TDF [2] = assay: as above
# Procedure, shortened: as §1
# TDF [3] = assay: H1.0 immunofluorescence intensity relative to DMSO (% of DMSO); higher = stronger H1.0 induction, active = 120 or more
# Procedure, shortened: as §1
# HCC1569 [4] = assay: H1.0 immunofluorescence intensity relative to DMSO (% of DMSO); higher = stronger H1.0 induction, active = 140 or more
# Procedure, shortened: as §1
# 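Wherever H1.0 immunofluorescence intensity relative to DMSO is given: TDF is a line of transformed human dermal fibroblasts of mesenchymal origin.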
# 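Wherever cell number relative to DMSO is given: TDF denotes transformed human dermal fibroblasts of mesenchymal origin.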
Structure (SMILES),cell number (HCC1569 [1]),cell number (TDF [2]),H1.0 immunofluorescence intensity (TDF [3]),H1.0 immunofluorescence intensity (HCC1569 [4])
Cc1c(C(=O)O)c(O)cc2c1C(=O)c1c(O)c(C3OC(CO)C(O)C(O)C3O)c(O)c(O)c1C2=O (stereo not given) [Carminic acid],101,107,102 (inactive),99.8 (inactive)
COc1cc2c(cc1OC)C1C(C)c3ccc(OC)c(OC)c3CN1CC2 (stereo not given) [Corydaline],96.9,106,94.4 (inactive),84.2 (inactive)
O=c1oc2c(O)c(O)cc3c(=O)oc4c(O)c(O)cc1c4c23 [Ellagic acid],102,106,102 (inactive),90.6 (inactive)
"C#CCN[C@H]1CCc2ccccc21 [N-[(1S)-2,3-dihydro-1H-inden-1-yl]-N-(2-propynyl)amine]",102,104,92.2 (inactive),98.1 (inactive)
NC(=O)c1ccc(N(C(N)=O)c2c(F)cccc2F)nc1-c1ccc(F)cc1F,105,104,94.8 (inactive),90.2 (inactive)
"COc1cc(SC)ccc1C(=O)N1CCC(Cc2ccccc2)CC1 [p38 MAP Kinase Inhibitor VI, JX401]",104,101,96.9 (inactive),117 (inactive)
O=C(O)c1cn(-c2ccc(F)cc2)c2cc(N3CCNCC3)c(F)cc2c1=O [Sarafloxacin],105,95.3,99.5 (inactive),95.9 (inactive)
CC(C)c1ccc(C(=O)N=C(N)N)cc1S(C)(=O)=O [N''-[4-isopropyl-3-(methylsulfonyl)benzoyl]guanidine],101,93.4,99.1 (inactive),100 (inactive)
Cc1c(C)c2c(c(C)c1O)CCC(C)(C(=O)O)O2 (stereo not given) [Trolox],101,101,94.4 (inactive),91.3 (inactive)
CNCCC(Oc1ccccc1C)c1ccccc1 (stereo not given) [Tomoxetine],101,112,103 (inactive),102 (inactive)
CC(=O)c1ccc(NC2=C(Cl)C(=O)c3ccccc3C2=O)cc1 [2-(4-acetylanilino)-3-chloronaphthoquinone],17.7,8.89,150 (active),178 (active)
"OCCOc1ccc(/C(=C(/CCCl)c2ccccc2)c2ccccc2)cc1 [2-{4-[(1Z)-4-chloro-1,2-diphenyl-1-butenyl]phenoxy}ethanol]",101,96.7,100 (inactive),96.6 (inactive)
CC(C)CC(NC(=O)C1OC1C(=O)O)C(=O)NCCCCN=C(N)N (stereo not given),99.92 ± 0.64,96.3 ± 6.9,97.7 (inactive),97.3 (inactive)
COc1cc(C=C(C#N)C(=O)c2ccc(O)c(O)c2)cc(I)c1O [I-OMe-Tyrphostin AG 538],97.2,102,102 (inactive),106 (inactive)
C[C@H](N[C@@H](CCc1ccccc1)C(=O)O)C(=O)N1CCC[C@H]1C(=O)O.O.O,102,94.9,101 (inactive),109 (inactive)
CC(C=CC1=C(C)CCCC1(C)C)=CC=CC(C)=CC(=O)Nc1ccc(O)cc1 [Fenretinide],51.1,106,97.8 (inactive),181 (active)
CC(=Cc1ccc(C(=O)O)cc1)c1ccc2c(c1)C(C)(C)CCC2(C)C,100.2 ± 0.57,106 ± 2.4,89.4 (inactive),111 (inactive)
Cc1cc2ncc(-c3ccccc3)nc2cc1C,100,97.9,96 (inactive),112 (inactive)
COC(=O)C1C(O)CCC2CN3CCc4c([nH]c5ccccc45)C3CC21.Cl (stereo not given) [Rauwolscine],103,99.5,95.5 (inactive),95.6 (inactive)
COc1ccc(Br)cc1S(=O)(=O)NC(=O)/C=C/c1ccccc1Cc1ccc2ccccc2c1,98.1,103,90.2 (inactive),103 (inactive)
O=C(Cc1ccc(Cl)c(Cl)c1)OCCN1CCCC1.O=C(O)C(=O)O [AC 915 oxalate],101,105,92.1 (inactive),99 (inactive)
CCc1cc(CCC2(C3CCCC3)CC(O)=C(Cc3nc4nc(C)cc(C)n4n3)C(=O)O2)cc(CC)n1 (stereo not given),97.3,106,87.6 (inactive),104 (inactive)
O=c1cc(-c2cccc3c2Sc2ccccc2S3)oc(N2CCOCC2)c1,83.2,97.9,94.5 (inactive),145 (active)
CCCCCCCCCCCC=CCCCCCC(=O)O [7(Z)-Nonadecenoic acid],97.8,104,101 (inactive),96.9 (inactive)
CC(C(=O)O)c1ccc(-c2ccccc2)c(F)c1 (stereo not given) [Flurbiprofen],98.6,101,97.4 (inactive),101 (inactive)

Structure (SMILES),cell number (HCC1569 [1]),cell number (TDF [2]),H1.0 immunofluorescence intensity (TDF [3]),H1.0 immunofluorescence intensity (HCC1569 [4])
"O=c1[nH][nH]c2nnc(-c3c(-c4ccccc4)nn4ccccc34)cc12 [ERK Inhibitor II,                   Negative control]",98.3,98.8,95.5 (inactive),122 (inactive)
C=CC[C@H](N)C(=O)O [L-allylglycine],101,99.3,95.9 (inactive),92.4 (inactive)
"CCCCCCC=CC=CCCCCCCCC(=O)O [(9Z,11E)-Octadecadienoic acid]",97.6,106,99.8 (inactive),100 (inactive)
C#CC1(O)CCC2C3CCC4=CC(=O)CCC4C3CCC21CC (stereo not given) [Levonorgestrel],100,91.5,99.8 (inactive),98.5 (inactive)
CC1(C)C=Cc2c(ccc3c2OC[C@@H](c2ccc(O)cc2O)C3)O1,99.4,93.1,101 (inactive),109 (inactive)
Cc1[nH]c(C=C2C(=O)Nc3ccc(S(=O)(=O)N(C)c4cccc(Cl)c4)cc32)c(C)c1C(=O)N1CCN(C)CC1 [Met Kinase Inhibitor],81.6,59.6,92 (inactive),149 (active)
CC(N)=NCCC[C@H](N)C(=O)O.Cl [L-N5-(1-Iminoethyl)ornithine hydrochloride],101,108,92.8 (inactive),93.3 (inactive)
CCCCCCCCCCOCCC(=O)O [4-Oxatetradecanoic acid],102,110,95.6 (inactive),103 (inactive)
"O=Cc1c2[nH]c3ccccc3c2cc2[nH]c3ccccc3c12 [6-Formylindolo [3,2-B] carbazole]",101,99,91.4 (inactive),100 (inactive)
CCCCOC(=O)NS(=O)(=O)c1sc(CC(C)C)cc1-c1ccc(Cn2c(CC)nc3c(C)cc(C)nc32)cc1,99.7,106,84.8 (inactive),100 (inactive)
Cl.NCCNC(=O)c1ccc(Cl)cc1 [Ro 16-6491 hydrochloride],100,102,94.8 (inactive),107 (inactive)
CNCC(O)C(O)C(O)C(O)CO (stereo not given) [Meglumine],103,120,99.3 (inactive),92.4 (inactive)
O=C1Cc2c([nH]c3ccc([N+](=O)[O-])cc23)-c2ccccc2N1 [Alsterpaullone],82.4 ± 33,72.6 ± 41,92.9 (inactive),99.1 (inactive)
CCCCCOc1ccccc1C(O)CC#CCCCC(=O)OC (stereo not given),103,106,93 (inactive),89.2 (inactive)
CCOC(=O)C1=CC2(CC)CCCN3CCc4c(n1c1ccccc41)C32 (stereo not given) [Vinpocetine],101 ± 3,106 ± 5.3,93.2 (inactive),98.8 (inactive)
CC(O)CCCC(O)C=CC1C(O)CC(O)C1CC=CCCCC(=O)O [19(R)-Hydroxy-prostaglandin F2a],104,101,93.3 (inactive),95.9 (inactive)
C=C1NC2(C(=O)COC(C)=O)C(CC3C4CCC5=CC(=O)C=CC5(C)C4C(O)CC32C)O1 (stereo not given),96.8,108,86 (inactive),101 (inactive)
CC12CCC(=O)C=C1CCC1C2C(=O)CC2(C)C1CCC2(O)C(=O)CO (stereo not given) [Cortisone],87.8,82,106 (inactive),97 (inactive)
NC(Cc1cccc(-c2ccccc2CP(=O)(O)O)c1)C(=O)O (stereo not drawn) [Phenylbenzene-omega-phosphono-alpha-amino acid],99.4,104,89.5 (inactive),105 (inactive)
"Br.Br.N=C(N)SCCc1ccc(CCSC(=N)N)cc1 [1,4-PBIT dihydrobromide]",96.8,101,92 (inactive),105 (inactive)
CN(C)CCCN1c2ccccc2CCc2ccc(Cl)cc21.Cl [Clomipramine hydrochloride],89.6,102,107 (inactive),122 (inactive)
CNC1C(OC2C(OC3C(O)C(O)C(N=C(N)N)C(O)C3N=C(N)N)OC(C)C2(O)C=O)OC(CO)C(O)C1O (stereo not given) [Streptomycin],105,103,96.7 (inactive),89 (inactive)
O=C(/C=C/c1cccnc1)NCCCCC1CCN(C(=O)c2ccccc2)CC1,106,107,98.9 (inactive),90.3 (inactive)
C=CC(=O)c1ccc2ccccc2c1,99.7,92,103 (inactive),113 (inactive)
COc1ccccc1N1CCN(CCN2C(=O)CC3(CCCC3)CC2=O)CC1.Cl.Cl [BMY 7378 dihydrochloride],98.3,98.9,90.3 (inactive),89.9 (inactive)
